Holding throughout (assay): DAPPL (digital affinity profiling via proximity ligation, sequencing); 10 mM Tris-HCl pH 7.5, 50 mM NaCl, 1 mM DTT, 4% glycerol, room temperature, 30 min; GST-TFs on glutathione beads, 16-mer random dsDNA library, 0.1% formaldehyde crosslink after washing; high values mean tight binding
The target of one experiment is T1, FEV (Homo sapiens, UniProt Q99581 1-238).
T1 sequence: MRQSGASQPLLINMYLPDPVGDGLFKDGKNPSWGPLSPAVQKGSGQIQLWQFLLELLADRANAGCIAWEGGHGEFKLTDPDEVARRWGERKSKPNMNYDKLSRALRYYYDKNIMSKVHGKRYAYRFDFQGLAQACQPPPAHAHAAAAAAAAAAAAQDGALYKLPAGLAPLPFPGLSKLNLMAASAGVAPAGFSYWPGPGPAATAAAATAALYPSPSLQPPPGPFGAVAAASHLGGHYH
To be noted: protein: recombinant; tags: N-terminal GST; dsDNA, one strand shown. The method in brief:
(§1)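 A tag-only sample was pooled with DNA-barcoded human transcription factors that had been expressed in yeast as GST fusions and captured on glutathione beads. The pools were incubated for 30 min at room temperature with 200 nmole of a random double-stranded 16-mer DNA library in Tris/NaCl/DTT/glycerol buffer, then washed, crosslinked with 0.1% formaldehyde, proximity-ligated (BsaI/T4 ligase, 1 h, 37 °C), PCR-amplified and sequenced on an Illumina NextSeq500. Binding signal is each hexamer's read frequency for a factor divided by its frequency for the tag-only sample.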

Another experiment concerns the target ETV5 (Homo sapiens, UniProt P41161 1-510). To be noted: protein: recombinant; tags: N-terminal GST; dsDNA, one strand shown. The method in brief:
as §1

For the next experiment, the target named is HSF1 (Homo sapiens, UniProt Q00613 1-529). To be noted: protein: recombinant; tags: N-terminal GST; chain copies: 3; dsDNA, one strand shown. The method in brief:
as §1

Another experiment has as its target T2, SPIC (Homo sapiens, UniProt Q8N5J4 1-248).
T2 sequence: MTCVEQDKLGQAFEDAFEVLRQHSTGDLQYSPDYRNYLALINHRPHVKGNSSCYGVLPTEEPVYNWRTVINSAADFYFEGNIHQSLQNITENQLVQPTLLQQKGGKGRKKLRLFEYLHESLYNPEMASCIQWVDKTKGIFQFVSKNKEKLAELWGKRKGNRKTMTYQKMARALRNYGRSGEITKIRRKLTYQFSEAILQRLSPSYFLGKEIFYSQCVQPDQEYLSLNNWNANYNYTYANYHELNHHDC
To be noted: protein: recombinant; tags: N-terminal GST; dsDNA, one strand shown. The method in brief:
as §1

In another experiment the target is ELF4 (Homo sapiens, UniProt Q99607 1-663). To be noted: protein: recombinant; tags: N-terminal GST; dsDNA, one strand shown. The method in brief:
as §1

Another experiment addresses T3, ELK4 (Homo sapiens, UniProt P28324-2 1-405).
T3 sequence: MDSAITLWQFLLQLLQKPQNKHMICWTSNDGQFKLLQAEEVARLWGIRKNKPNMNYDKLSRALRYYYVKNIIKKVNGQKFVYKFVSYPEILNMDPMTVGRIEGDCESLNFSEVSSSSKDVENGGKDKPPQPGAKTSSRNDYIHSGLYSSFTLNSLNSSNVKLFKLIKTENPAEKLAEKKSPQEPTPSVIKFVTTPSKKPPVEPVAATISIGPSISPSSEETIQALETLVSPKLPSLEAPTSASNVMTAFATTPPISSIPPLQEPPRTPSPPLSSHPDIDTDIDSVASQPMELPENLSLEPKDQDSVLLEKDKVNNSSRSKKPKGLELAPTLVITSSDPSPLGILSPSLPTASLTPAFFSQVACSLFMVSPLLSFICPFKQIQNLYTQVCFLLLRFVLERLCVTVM
To be noted: protein: recombinant; tags: N-terminal GST; dsDNA, one strand shown. The method in brief:
as §1

For another experiment, the target named is T4, ETV2 (Homo sapiens, UniProt O00321 1-342).
T4 sequence: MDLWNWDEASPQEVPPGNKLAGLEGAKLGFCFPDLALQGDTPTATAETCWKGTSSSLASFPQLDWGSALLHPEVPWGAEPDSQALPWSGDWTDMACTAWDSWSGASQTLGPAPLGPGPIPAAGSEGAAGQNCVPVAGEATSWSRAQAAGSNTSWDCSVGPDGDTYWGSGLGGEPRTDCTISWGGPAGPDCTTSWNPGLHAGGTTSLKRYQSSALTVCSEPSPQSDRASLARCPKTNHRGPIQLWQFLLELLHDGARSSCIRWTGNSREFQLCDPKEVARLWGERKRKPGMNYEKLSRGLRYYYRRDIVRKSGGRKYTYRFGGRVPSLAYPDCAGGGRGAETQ
To be noted: protein: recombinant; tags: N-terminal GST; dsDNA, one strand shown. The method in brief: as §1

The target in another experiment is T5, ELF3 (Homo sapiens, UniProt P78545 1-371).
T5 sequence: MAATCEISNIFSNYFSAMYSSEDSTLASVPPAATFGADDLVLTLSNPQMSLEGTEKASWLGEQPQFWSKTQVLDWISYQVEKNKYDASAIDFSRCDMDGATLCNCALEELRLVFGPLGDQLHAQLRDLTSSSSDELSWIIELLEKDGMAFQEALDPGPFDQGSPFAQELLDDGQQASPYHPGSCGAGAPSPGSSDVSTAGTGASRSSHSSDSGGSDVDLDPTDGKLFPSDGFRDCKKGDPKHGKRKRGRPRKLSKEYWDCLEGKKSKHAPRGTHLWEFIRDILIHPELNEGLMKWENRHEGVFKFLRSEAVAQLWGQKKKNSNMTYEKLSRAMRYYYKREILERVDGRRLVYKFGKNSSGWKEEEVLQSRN
To be noted: protein: recombinant; tags: N-terminal GST; dsDNA, one strand shown. The method in brief: as §1

The target of the next experiment is CRX (Homo sapiens, UniProt O43186 1-299). To be noted: protein: recombinant; tags: N-terminal GST; dsDNA, one strand shown. In outline: as §1
Sequence of CRX (O43186 whole entry): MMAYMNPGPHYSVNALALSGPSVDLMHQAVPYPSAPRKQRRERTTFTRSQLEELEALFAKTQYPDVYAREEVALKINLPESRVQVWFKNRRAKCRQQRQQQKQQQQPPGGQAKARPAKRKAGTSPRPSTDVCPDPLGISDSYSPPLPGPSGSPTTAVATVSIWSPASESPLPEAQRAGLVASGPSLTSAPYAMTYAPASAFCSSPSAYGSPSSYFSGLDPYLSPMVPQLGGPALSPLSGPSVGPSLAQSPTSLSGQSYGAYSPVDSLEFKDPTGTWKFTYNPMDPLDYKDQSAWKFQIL
Another experiment addresses ETV1 (Homo sapiens, UniProt P50549 1-477). To be noted: protein: recombinant; tags: N-terminal GST; dsDNA, one strand shown. The method in brief:
as §1

For the next experiment, the target named is T6, ERF (Homo sapiens, UniProt P50548 1-548).
T6 sequence: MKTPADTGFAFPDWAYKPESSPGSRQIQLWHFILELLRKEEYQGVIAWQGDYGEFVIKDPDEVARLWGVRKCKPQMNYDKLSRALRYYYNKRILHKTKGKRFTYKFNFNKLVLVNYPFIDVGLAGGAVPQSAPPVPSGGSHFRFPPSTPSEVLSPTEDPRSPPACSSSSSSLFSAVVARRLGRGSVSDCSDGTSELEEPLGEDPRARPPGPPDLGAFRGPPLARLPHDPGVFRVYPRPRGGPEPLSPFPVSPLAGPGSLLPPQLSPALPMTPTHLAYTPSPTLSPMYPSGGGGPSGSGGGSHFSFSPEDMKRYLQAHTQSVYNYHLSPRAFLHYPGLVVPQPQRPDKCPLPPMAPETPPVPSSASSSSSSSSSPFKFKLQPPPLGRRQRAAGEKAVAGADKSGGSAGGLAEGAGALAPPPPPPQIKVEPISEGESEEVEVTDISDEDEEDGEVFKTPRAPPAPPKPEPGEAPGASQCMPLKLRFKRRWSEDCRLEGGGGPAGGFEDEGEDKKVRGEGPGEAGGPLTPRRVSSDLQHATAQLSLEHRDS
To be noted: protein: recombinant; tags: N-terminal GST; dsDNA, one strand shown. The method in brief: as §1

The target of another experiment is T7, ETV3L (Homo sapiens, UniProt Q6ZN32 1-361).
T7 sequence: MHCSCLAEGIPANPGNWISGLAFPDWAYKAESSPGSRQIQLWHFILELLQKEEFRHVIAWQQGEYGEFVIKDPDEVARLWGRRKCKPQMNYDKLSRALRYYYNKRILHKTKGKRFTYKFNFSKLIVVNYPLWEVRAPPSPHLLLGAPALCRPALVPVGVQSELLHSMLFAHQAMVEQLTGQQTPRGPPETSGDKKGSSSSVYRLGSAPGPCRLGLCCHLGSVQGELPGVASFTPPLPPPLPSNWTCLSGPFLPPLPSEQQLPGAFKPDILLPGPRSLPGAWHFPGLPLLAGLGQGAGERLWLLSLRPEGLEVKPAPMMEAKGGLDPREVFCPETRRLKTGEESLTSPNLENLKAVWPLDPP
To be noted: protein: recombinant; tags: N-terminal GST; dsDNA, one strand shown. In outline:
as §1

A further experiment addresses T8, ETS2 (Homo sapiens, UniProt P15036 1-469).
T8 sequence: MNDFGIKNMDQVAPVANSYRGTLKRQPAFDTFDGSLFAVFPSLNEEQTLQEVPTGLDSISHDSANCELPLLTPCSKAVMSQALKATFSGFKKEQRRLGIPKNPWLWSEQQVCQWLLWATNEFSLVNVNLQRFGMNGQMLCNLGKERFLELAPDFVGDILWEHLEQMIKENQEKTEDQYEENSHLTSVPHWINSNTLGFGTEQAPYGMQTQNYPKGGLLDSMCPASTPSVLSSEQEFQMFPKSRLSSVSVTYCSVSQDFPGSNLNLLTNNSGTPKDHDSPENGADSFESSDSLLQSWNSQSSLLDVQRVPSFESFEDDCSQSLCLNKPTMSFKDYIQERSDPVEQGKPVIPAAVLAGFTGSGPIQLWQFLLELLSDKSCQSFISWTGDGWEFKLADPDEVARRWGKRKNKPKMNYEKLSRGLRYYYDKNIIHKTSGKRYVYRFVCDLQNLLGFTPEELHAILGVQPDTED
To be noted: protein: recombinant; tags: N-terminal GST; dsDNA, one strand shown. The method in brief:
as §1

The target of the next experiment is T9, SPDEF (Homo sapiens, UniProt O95238 1-335).
T9 sequence: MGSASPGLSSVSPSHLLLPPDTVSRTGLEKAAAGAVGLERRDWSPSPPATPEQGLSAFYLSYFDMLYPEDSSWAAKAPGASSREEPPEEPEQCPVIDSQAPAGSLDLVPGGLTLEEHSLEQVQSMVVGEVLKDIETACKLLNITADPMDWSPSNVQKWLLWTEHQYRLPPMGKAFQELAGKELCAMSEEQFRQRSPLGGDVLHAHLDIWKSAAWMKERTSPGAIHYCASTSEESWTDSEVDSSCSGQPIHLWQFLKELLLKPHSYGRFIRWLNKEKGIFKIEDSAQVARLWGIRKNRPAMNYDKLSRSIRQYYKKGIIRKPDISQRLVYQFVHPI
To be noted: protein: recombinant; tags: N-terminal GST; dsDNA, one strand shown. In outline: as §1

The next experiment deals with T10, ETV7 (Homo sapiens, UniProt Q9Y603 1-341).
T10 sequence: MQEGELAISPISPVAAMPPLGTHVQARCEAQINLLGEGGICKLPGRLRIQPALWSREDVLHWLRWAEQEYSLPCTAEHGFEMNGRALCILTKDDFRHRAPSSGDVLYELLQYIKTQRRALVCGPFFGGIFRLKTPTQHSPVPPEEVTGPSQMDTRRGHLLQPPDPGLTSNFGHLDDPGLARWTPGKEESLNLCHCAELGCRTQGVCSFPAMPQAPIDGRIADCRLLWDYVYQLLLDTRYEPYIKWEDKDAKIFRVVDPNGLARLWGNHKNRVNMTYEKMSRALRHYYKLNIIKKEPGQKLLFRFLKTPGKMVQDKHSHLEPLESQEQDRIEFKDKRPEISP
To be noted: protein: recombinant; tags: N-terminal GST; dsDNA, one strand shown. In outline: as §1

A further experiment deals with T11, ELF5 (Homo sapiens, UniProt Q9UKW6-2 1-255).
T11 sequence: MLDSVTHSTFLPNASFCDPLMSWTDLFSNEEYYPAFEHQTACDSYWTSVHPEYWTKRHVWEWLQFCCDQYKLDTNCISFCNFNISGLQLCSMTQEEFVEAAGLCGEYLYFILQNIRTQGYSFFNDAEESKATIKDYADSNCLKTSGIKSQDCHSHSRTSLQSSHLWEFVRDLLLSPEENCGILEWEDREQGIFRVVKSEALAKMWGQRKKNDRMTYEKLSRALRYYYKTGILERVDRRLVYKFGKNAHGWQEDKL
To be noted: protein: recombinant; tags: N-terminal GST; dsDNA, one strand shown. In outline: as §1

The next experiment deals with T12, ETV3 (Homo sapiens, UniProt P41162-2 1-143).
T12 sequence: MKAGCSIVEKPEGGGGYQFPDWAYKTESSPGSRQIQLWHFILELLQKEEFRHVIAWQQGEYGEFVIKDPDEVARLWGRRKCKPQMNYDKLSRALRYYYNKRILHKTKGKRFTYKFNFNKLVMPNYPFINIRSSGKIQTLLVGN
To be noted: protein: recombinant; tags: N-terminal GST; dsDNA, one strand shown. The method in brief:
as §1

The target of a further experiment is ETV6 (Homo sapiens, UniProt P41212 1-452). To be noted: protein: recombinant; tags: N-terminal GST; dsDNA, one strand shown. The method in brief: as §1
Sequence of ETV6 (P41212 whole entry): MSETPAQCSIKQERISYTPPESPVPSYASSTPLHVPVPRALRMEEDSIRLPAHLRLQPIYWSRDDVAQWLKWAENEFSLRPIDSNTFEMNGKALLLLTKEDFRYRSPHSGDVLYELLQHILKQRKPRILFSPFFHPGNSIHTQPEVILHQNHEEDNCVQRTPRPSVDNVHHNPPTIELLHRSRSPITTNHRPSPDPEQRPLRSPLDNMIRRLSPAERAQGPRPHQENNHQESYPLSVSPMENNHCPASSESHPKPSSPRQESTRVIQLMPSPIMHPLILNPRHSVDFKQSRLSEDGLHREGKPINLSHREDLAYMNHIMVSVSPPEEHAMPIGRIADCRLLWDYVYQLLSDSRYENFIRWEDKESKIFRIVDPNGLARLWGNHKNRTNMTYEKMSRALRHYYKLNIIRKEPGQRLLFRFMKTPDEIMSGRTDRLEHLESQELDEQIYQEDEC

Sequence of ETV5 (P41161 whole entry): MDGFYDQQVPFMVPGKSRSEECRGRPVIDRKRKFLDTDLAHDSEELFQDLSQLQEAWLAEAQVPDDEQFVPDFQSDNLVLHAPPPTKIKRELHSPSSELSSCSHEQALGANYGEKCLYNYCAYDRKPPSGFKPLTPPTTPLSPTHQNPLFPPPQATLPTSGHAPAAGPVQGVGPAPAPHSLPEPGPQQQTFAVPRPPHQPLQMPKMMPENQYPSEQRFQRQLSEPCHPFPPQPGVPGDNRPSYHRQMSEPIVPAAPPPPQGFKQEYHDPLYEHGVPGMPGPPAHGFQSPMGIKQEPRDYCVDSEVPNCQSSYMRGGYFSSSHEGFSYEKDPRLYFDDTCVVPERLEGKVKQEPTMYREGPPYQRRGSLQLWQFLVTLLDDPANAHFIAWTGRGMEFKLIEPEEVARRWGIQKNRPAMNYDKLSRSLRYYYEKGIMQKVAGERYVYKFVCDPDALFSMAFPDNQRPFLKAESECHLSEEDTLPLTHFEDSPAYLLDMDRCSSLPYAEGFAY
Sequence of ETV1 (P50549 whole entry): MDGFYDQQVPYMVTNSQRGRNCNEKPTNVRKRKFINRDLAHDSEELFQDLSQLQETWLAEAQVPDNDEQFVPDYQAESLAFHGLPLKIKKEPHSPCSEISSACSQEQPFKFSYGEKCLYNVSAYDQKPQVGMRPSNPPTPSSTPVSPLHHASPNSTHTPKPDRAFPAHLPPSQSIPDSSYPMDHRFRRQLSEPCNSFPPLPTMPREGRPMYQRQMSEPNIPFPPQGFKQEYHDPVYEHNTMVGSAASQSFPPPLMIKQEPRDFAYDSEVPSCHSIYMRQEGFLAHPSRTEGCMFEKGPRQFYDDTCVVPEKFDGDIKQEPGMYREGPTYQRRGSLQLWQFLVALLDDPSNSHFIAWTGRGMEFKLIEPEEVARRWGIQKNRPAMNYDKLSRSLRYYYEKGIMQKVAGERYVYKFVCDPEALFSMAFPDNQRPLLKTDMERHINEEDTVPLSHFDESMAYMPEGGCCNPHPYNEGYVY
Sequence of HSF1 (Q00613 whole entry): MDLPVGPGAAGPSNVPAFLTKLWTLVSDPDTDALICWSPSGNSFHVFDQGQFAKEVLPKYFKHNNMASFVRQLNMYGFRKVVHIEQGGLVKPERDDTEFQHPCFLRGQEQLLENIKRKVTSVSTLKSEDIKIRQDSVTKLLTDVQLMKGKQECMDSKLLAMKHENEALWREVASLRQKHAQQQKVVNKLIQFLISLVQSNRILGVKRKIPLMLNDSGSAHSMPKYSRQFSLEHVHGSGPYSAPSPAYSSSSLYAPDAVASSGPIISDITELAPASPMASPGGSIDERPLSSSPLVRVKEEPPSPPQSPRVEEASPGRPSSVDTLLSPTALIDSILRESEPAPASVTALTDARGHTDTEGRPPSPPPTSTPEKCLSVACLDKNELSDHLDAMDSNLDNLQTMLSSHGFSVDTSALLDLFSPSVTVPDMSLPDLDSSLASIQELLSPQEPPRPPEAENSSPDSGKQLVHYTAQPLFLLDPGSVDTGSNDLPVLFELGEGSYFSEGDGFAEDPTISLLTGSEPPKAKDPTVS
Sequence of ELF4 (Q99607 whole entry): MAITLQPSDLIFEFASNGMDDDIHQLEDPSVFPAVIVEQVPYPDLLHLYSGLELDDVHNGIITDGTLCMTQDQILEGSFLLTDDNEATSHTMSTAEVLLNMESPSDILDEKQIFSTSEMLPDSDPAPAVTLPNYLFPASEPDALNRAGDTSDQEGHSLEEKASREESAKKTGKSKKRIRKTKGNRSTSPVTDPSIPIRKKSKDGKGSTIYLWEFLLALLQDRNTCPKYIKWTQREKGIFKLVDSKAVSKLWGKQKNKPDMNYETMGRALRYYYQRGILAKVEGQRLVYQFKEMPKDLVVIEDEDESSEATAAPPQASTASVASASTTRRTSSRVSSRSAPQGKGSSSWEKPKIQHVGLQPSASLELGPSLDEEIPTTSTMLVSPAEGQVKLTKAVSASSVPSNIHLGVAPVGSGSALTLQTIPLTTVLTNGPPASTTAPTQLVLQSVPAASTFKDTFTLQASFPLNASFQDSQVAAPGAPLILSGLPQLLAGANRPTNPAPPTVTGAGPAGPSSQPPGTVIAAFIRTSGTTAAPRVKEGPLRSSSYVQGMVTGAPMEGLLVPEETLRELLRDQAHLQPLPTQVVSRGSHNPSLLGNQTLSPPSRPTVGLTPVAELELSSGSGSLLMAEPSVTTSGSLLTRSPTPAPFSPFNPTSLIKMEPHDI

For CTCAAC, the binding signal with FEV is 1.32 fold enrichment (6-mer frequency, TF over GST control); with ETV5 it was 1.3 fold enrichment (6-mer frequency, TF over GST control); in the experiment with HSF1 it was 1.1 fold enrichment (6-mer frequency, TF over GST control); with SPIC, 1.36 fold enrichment (6-mer frequency, TF over GST control); with ELF4 it was 1.3 fold enrichment (6-mer frequency, TF over GST control); in the experiment with ELK4, 1.18 fold enrichment (6-mer frequency, TF over GST control). For the same sequence, the binding signal is 1.29 fold enrichment (6-mer frequency, TF over GST control) with ETV2; 1.19 fold enrichment (6-mer frequency, TF over GST control) in the experiment with ELF3; 1.13 fold enrichment (6-mer frequency, TF over GST control) with CRX; 1.24 fold enrichment (6-mer frequency, TF over GST control) with ETV1; 1.15 fold enrichment (6-mer frequency, TF over GST control) with ERF; 1.41 fold enrichment (6-mer frequency, TF over GST control) with ETV3L. Moreover, the binding signal is 1.27 fold enrichment (6-mer frequency, TF over GST control) with ETS2; 1.24 fold enrichment (6-mer frequency, TF over GST control) with SPDEF; 1.11 fold enrichment (6-mer frequency, TF over GST control) with ETV7; 1.16 fold enrichment (6-mer frequency, TF over GST control) with ELF5; 1.28 fold enrichment (6-mer frequency, TF over GST control) with ETV3; 1.24 fold enrichment (6-mer frequency, TF over GST control) in the experiment with ETV6.

For the origin of these results see PMC7862700, “An all-to-all approach to the identification of sequence-specific readers for epigenetic DNA modifications on cytosine”.
